Sampled rows, rich in hits. Any-hit rate of the full collection: about 1.2%.
PrP 5UTR inh – inhibition of PrP 5' UTR reporter expression. AID 488862, 2010. inhibition, % (test concentration not listed). 340,000 tested, 0.35% active. cell-based PrP 5' UTR mRNA reporter, plate reader; in the data active = inhibition above about 52%; note: 0 = median of the neutral control wells
Rv3671c inh – Rv3671c serine protease inhibitors, primary screen, biochemical, fluorescence polarization, M. tuberculosis H37Rv. inhibition, % at 5.96 µM. 320,000 tested, 0.048% active. P9WHR9. AID 2606, 2010; in the data active = inhibition above about 38%;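 note: extracellular domain of Rv3671c used as enzyme; 0% = enzyme with DMSO and 100% = no enzyme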
Target sequence (P9WHR9 whole entry, looked up, the tested form may be a part): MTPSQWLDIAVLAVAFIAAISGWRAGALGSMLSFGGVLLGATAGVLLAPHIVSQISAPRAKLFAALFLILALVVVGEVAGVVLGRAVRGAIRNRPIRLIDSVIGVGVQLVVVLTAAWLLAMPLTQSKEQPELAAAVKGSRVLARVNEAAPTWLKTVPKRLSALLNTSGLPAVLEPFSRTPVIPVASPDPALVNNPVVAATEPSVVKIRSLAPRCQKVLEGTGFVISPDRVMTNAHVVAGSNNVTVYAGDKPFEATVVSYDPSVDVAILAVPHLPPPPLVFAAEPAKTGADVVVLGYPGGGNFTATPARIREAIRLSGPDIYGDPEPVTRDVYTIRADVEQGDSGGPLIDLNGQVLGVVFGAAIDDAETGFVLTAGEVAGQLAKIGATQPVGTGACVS
PriA SSB inh – inhibitors of Klebsiella pneumoniae PriA binding to SSB C-terminal tail, primary screen, biochemical, AlphaScreen; PriA–SSB C-terminal tail interaction (Klebsiella pneumoniae); AlphaScreen SSBct-PriA binding, biotinylated peptide; inhibition, % at 33 µM; 430,000 tested, 0.6% active; in the data active = inhibition mostly above about 37%, no sharp cut-off; inactive = mostly below about 20%;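 note: plate controls were negative control peptide for no effect and reference peptide for full effect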
Mtb UGM inh – M. tuberculosis UGM enzyme inhibitors, primary screen, biochemical, fluorescence polarization, single point. 320,000 tested, 0.06% active. inhibition, % at 10 µM. purified UGM, fluorescence polarization probe displacement. UDP-galactopyranose mutase (Mycobacterium tuberculosis (strain ATCC 25618 / H37Rv)), …; in the data active = inhibition above about 10%, passing the limit was not always enough; inconclusive = no clear call, values can overlap the other calls
PrPC TRFRET – inhibitors of human cell surface prion protein PrPC, primary screen, cell-based, TR-FRET; TR-FRET read-out; inhibition, % at 13.8 µM; AID 720596, 2013; Major prion protein (Homo sapiens), P04156; 370,000 tested, 0.43% active; in the data active = inhibition above about 24%; note: 0% = median of the test wells and 100% = reference compound wells
FadD28 binding – inhibitors of FadD28 bisubstrate probe binding, primary screen, biochemical, fluorescence polarization, single point; Mycobacterium tuberculosis FadD28 fatty-acid-AMP ligase; inhibition, % at 12.5 µM; 360,000 tested, 0.22% active; in the data active = inhibition above about 8.5%, passing the limit was not always enough; inconclusive = no clear call, values can overlap the other calls
* hit, by the source's call; ! = repeats disagree.

C=CS(=O)(=O)c1ccc(Oc2ccc(S(=O)(=O)C=C)cc2)cc1 was read as PrP 5UTR inh 2.0, Rv3671c inh -1.0, PriA SSB inh -7.8, Mtb UGM inh 0.6, PrPC TRFRET 63.7* and FadD28 binding -4.6.
`COc1ccc(C2CCN(S(=O)(=O)/C=C/c3ccc(C)cc3)C2)cc1` (centres undefined) gave PriA SSB inh -1.0.
Screening Oc1c(Cl)cc(Cl)cc1C=Nc1nccs1 returned PriA SSB inh 55.7*.
For c1ccc(CSc2ccc(-c3ccccn3)nn2)nc1 the results were PrP 5UTR inh -59.7, Rv3671c inh 6.3, PriA SSB inh 88.8*, Mtb UGM inh -1.0, PrPC TRFRET 6.1 and FadD28 binding -2.5.
For CC(C)=NNc1nc2ccccc2[nH]1 the results were PriA SSB inh 69.0*.
Screening Cc1ccc(Cl)cc1NC(=O)Cc1cc(-c2cccs2)on1 returned PriA SSB inh -2.0.
`CCOC(=O)/C(=N\Nc1cccc(Cl)c1)Sc1nnc(-c2ccc(OC)cc2)n1C` gave PrP 5UTR inh -6.5, Rv3671c inh -5.4, Mtb UGM inh 0.0, PrPC TRFRET -5.1 and FadD28 binding 0.3.
O=C(O)c1ccccc1NC(=S)NC(=O)c1sc2ccccc2c1Cl was read as PrP 5UTR inh -20.3, Rv3671c inh 4.3, PriA SSB inh -9.4, Mtb UGM inh 2.9, PrPC TRFRET 26.1* and FadD28 binding -5.0.
Cc1cccn2c(=O)c3cc(C#N)c(=NC(=O)c4cccs4)n(CCCOC(C)C)c3nc12 was read as PrP 5UTR inh -13.6, Rv3671c inh -0.9, PriA SSB inh -6.0, Mtb UGM inh 2.4, PrPC TRFRET -5.9 and FadD28 binding -1.5.
COCCn1c(C)cc(C(=O)CSc2nnc3scc(-c4ccc(C)c(C)c4)n23)c1C was read as PriA SSB inh 1.0.
`O=C(NC(c1ccccc1)c1ccccc1)N1CC[C@H](c2ccc3c(c2)OCO3)C1` gave PriA SSB inh 4.0.
CCOc1ccccc1NC(=O)c1sc(=S)n(-c2ccc(C)cc2)c1N was read as PriA SSB inh 22.0.
Screening COc1ccc(Nc2ccc(S(=O)(=O)N3CCCCCC3)cc2[N+](=O)[O-])cc1 returned PrP 5UTR inh -28.3, Rv3671c inh 3.8, PriA SSB inh 45.9*, Mtb UGM inh -2.5, PrPC TRFRET -4.7 and FadD28 binding -0.2.
`N#C/C(=C(/O)CCl)c1nc2ccccc2[nH]1` gave PrP 5UTR inh -16.4, Rv3671c inh 6.6, PriA SSB inh -12.7, Mtb UGM inh -0.7, PrPC TRFRET 26.8* and FadD28 binding -1.0.
`COC(=O)c1ccc2nc(N)sc2c1` gave PriA SSB inh 53.0*.
Screening CC(C)(C)c1csc(Br)n1 returned PriA SSB inh 20.0.
CCOc1ccc2cc(/C=N\N3C(=O)C4C=CC=CC4N=C3C)c(Cl)nc2c1 (centres undefined) was read as PriA SSB inh 0.0.
O=C(NCCC1=CCCCC1)C(=O)NCCc1c[nH]c2ccccc12 was read as PriA SSB inh 4.0.
Screening Cn1c(=O)cc(OCCCC(=O)NCc2ccccn2)c2ccccc21 returned PrP 5UTR inh -19.1, Rv3671c inh -2.3, PriA SSB inh -15.7, Mtb UGM inh -0.7, PrPC TRFRET 5.9 and FadD28 binding 0.0.
`Cc1ccc(-c2csc(NC(=O)CSc3nc4ccccc4c(=O)n3CCCN(C)C)n2)cc1` gave PrP 5UTR inh -5.7, Rv3671c inh -6.0, PriA SSB inh 54.8*, Mtb UGM inh -1.5, PrPC TRFRET -2.0 and FadD28 binding -13.7.
For COc1ccc(/C=N/N(Cc2ccccc2)c2ccccc2)cc1O the results were PrP 5UTR inh -15.0, Rv3671c inh 0.2, Mtb UGM inh 2.1, PrPC TRFRET 1.5 and FadD28 binding 11.6*.
Cc1cc(NC(=O)c2cccc3ccccc23)n(-c2nc3c(cnn3-c3ccc(F)cc3)c(=O)[nH]2)n1 was read as PriA SSB inh 43.0*.
CCOc1cc2c3c(c1)C1(OCCO1)C(=O)N3C(C)(C)CC2C (centres undefined) was read as PrP 5UTR inh -13.4, Rv3671c inh 5.2, PriA SSB inh 0.1, Mtb UGM inh 0.9, PrPC TRFRET -4.8 and FadD28 binding -4.0.
`O=C(Nc1ccc(Cl)cn1)c1cc2ccccc2o1` gave PrP 5UTR inh -125.4, Rv3671c inh -20.3, PriA SSB inh -15.2, Mtb UGM inh -1.8, PrPC TRFRET -3.7 and FadD28 binding 1.2.
For Cc1ccc(NC(=O)CN2C(=O)S/C(=C\c3ccc(-c4cccc(C(=O)O)c4C)o3)C2=O)cc1C the results were PrP 5UTR inh -26.8, PriA SSB inh -1.9, PrPC TRFRET -3.4 and FadD28 binding 11.5*.
Screening CSc1ccc(C(c2c(C(=O)O)[nH]c3ccccc23)c2c(C(=O)O)[nH]c3ccccc23)cc1 returned PrP 5UTR inh 3.7, Rv3671c inh 5.9, PriA SSB inh 3.1, Mtb UGM inh 2.1, PrPC TRFRET 21.6 and FadD28 binding 38.2*.
`COc1ccc(S(=O)(=O)N2CCCCC2)cc1C(=O)Nc1ccc(S(C)(=O)=O)cc1` gave PriA SSB inh -17.0.
COc1ccccc1Nc1ccc2c(O)cc(S(=O)(=O)O)cc2c1 was read as PrP 5UTR inh 8.5, PriA SSB inh 51.4*, PrPC TRFRET -6.2 and FadD28 binding 69.7*.
For CCC(=O)N1CCN(c2cc(N3CCCC3)c(F)cc2[N+](=O)[O-])CC1 the results were PrP 5UTR inh -11.4, Rv3671c inh 4.2, PriA SSB inh -1.6, Mtb UGM inh 2.9, PrPC TRFRET -16.4 and FadD28 binding -1.4.
`O=C(N=c1ccn(-c2nc3ccccc3nc2NS(=O)(=O)c2ccc(Cl)cc2)cc1)c1ccccc1Cl` gave Rv3671c inh 1.4 and Mtb UGM inh 34.1*.
Screening COc1ccnc(CSC(N)=Nc2ccccc2OC)c1 returned PrP 5UTR inh -5.1, Rv3671c inh -15.7, PriA SSB inh 40.4*, Mtb UGM inh -1.8, PrPC TRFRET -11.9 and FadD28 binding -4.9.
`O=C(O)CNc1ncnc2nc[nH]c12` gave PriA SSB inh -10.0.
Screening CCn1cc(NC(=O)N2CCN(c3cccc(Cl)c3)CC2)c2ccccc21 returned PriA SSB inh 31.0*.
For CCN1CCCc2cc(CCNC(=O)c3ccc(OC)c(OC)c3)ccc21 the results were PriA SSB inh 64.0*.

Source: PubChem BioAssay (several laboratories)
